# Tau ThT inhib – tau fibrillization inhibition (ThT binding); Potency, µM (top dose mostly 57.4 µM), without a hit: at the highest dose activity, negative = inhibition, usual class: inhibitors; AID 1460; P10636; 270,000 compounds, 2.1% hits; recombinant tau K18 P301L, heparin-induced fibrillization, ThT fluorescence; further: nearly all actives have a fitted effect of over 55% in size
# Target sequence (P10636 561-689 P618L limits assumed): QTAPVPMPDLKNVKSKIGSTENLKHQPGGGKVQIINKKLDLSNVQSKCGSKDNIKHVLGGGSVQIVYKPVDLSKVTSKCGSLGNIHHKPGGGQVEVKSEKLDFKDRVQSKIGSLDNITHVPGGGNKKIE
#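 Aggregation was driven by heparin (20 uM final) acting on recombinant tau […] bearing P301L in 100 mM sodium acetate pH 7; fibrils were detected with Thioflavin T.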
# Tau fluor cs – counter-screen for tau fibril formation inhibitors. Potency, µM (top dose mostly 57.7 µM), without a hit: top-dose activity change, negative = decrease. 280,000 compounds, 0.93% hits. AID 1463. tau K18 P301L Alexa594 fluorescence, heparin fibrillization; further: nearly all actives have a fitted effect of over 55% in size
#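 Human tau K18 P301L (15 uM unlabeled, 0.24 uM Alexa 594-labeled) in 100 mM sodium acetate pH 7 with 20 uM heparin, 6 hr at 37 C. ThT 30 uM added, 1 hr ambient; Alexa 594 FP and total fluorescence read at 555/632 nm.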
# NPSR antagonist – antagonists of human neuropeptide S receptor cAMP signaling | CHO-NPSR cells, cAMP TR-FRET, antagonist mode | Potency, µM (titrated, usually from 38.3 µM), inactives show at the top dose activity change, negative = inhibition, usual class: inhibitors | 220,000 compounds, 1% hits | AID 1461; further: nearly all actives have a fitted effect of over 50% in size
# Tau FP inhib – tau fibrillization inhibition (FP); K18 P301L tau heparin fibrillization, Alexa594 FP, 6 h; Potency, µM (titrated, usually from 57.7 µM), for inactives: at the highest dose activity, negative = inhibition, hits mostly inhibitors; P10636; 280,000 compounds, 0.39% hits; further: nearly all actives have a fitted effect of over 55% in size
#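 Human K18 P301L fragment (15 uM unlabeled plus 0.24 uM Alexa 594-labeled) in 100 mM sodium acetate pH 7 with compound, aggregation induced by 20 uM heparin for 6 hr at 37 C. ThT (30 uM) added for 1 hr, then Alexa 594 FP read.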
# HPGD inh – inhibitors of human 15-hydroxyprostaglandin dehydrogenase (HPGD); purified HPGD, NADH fluorescence kinetic, PGE2 substrate; P15428; 150,000 compounds, 4.3% hits; Potency, µM, for the others: at the highest dose activity change, negative = inhibition, most hits filed as inhibitors; AID 894; active means well fitted inhibition curve with a large enough effect, not every such curve was filed as active; inconclusive means small, poorly fitted or top-dose-only effect, or another doubt; inactive means no such curve, though single readings can be large or run the other way
#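 NADH formation kinetics: reaction with 30 uM PGE2 and 1 mM NAD+ (final), 20 nM enzyme, Tris-HCl pH 8 with Tween 20, after 15 min compound preincubation at room temperature. Fluorescence change, last versus first of five reads.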
# ALDH1A1 block – blocks purified human ALDH1A1 activity; 220,000 compounds, 7.3% hits; Purified ALDH1A1, NADH fluorescence, propionaldehyde substrate; AID 1030; Potency, µM (titrated, usually from 75.3 µM), inactives show top-dose activity, negative = inhibition, actives largely listed as inhibitors; P00352; active means well fitted inhibition curve with a large enough effect, not every such curve was filed as active; inconclusive means small, poorly fitted or top-dose-only effect, or another doubt; inactive means no such curve, though single readings can be large or run the other way;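 further: plate controls were no enzyme wells and a reference inhibitor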
# Target sequence (P00352 whole entry, looked up): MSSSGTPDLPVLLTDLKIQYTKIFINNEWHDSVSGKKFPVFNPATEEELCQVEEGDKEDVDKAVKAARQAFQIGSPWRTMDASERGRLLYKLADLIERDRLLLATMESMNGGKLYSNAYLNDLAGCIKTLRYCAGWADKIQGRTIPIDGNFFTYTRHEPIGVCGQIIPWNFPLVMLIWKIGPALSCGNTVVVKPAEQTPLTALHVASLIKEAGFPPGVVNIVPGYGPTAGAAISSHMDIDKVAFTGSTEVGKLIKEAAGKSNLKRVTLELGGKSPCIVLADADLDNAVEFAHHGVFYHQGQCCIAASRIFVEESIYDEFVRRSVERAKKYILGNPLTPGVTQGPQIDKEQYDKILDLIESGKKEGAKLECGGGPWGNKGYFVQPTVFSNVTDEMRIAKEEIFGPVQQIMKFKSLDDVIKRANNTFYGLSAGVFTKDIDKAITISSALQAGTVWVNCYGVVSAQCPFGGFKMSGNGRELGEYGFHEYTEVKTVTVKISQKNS
# Active calls of the source: *; ? = inconclusive; nt = not tested or not shown; [ ] = another dose, or the depositor's remark. Hits are enriched below; roughly 9.5% of the tested compounds scored in any of these assays. Unless noted, the call rests on the fitted dose curve; in most records, active means well fitted curve in the direction sought with a large enough effect; inconclusive means small, poorly fitted or top-dose-only effect, or another doubt; inactive means no such curve, though single readings can be large; an effect the other way counts as inactive or inconclusive. Unless noted, on the % scale 0 is the no-effect control and ±100 the full control effect; potency means the concentration at half of the fitted maximal effect.
SMILES,Tau ThT inhib,Tau fluor cs,NPSR antagonist,Tau FP inhib,HPGD inh,ALDH1A1 block
CCCCOc1ccc(C(=O)N2CC(C)OC(C)C2)cc1 (stereo not drawn),-10%,-8%,-14%[46.1 µM],-1%,?,0.079µM*
Cc1c(N=C=O)cccc1N=C=O,nt,nt,nt,nt,-5%,7%
Cc1ccc(C(=O)N2CCC(N3CCN(Cc4ccc(F)cc4)C(=O)C3=O)CC2)cc1,-12%,-11%,nt,4%,nt,nt
Cc1cccc(C(=O)N2CCN(c3ncnc4c3cnn4-c3ccccc3)CC2)c1,-22%,-11%,-16%[46.1 µM],-5%,-4%,10µM*
Cc1cccc(-c2nnc(SCc3nc4ccccc4[nH]3)n2Cc2ccco2)c1,-6%,-5%,-15%[46.1 µM],-4%,nt,16%
O=C(Nc1cc(Cl)ccc1O)c1cc2n(n1)C(C(F)(F)F)CC(c1ccc3c(c1)OCO3)N2 (stereo not drawn),-15%,?,6.3µM*,-4%,-9%,-8%
Cn1c2ccc(F)cc2c2nnc(SCCN3CCCCC3)nc21,-12%,-8%,nt,-1%,nt,nt
O=C(CSc1nccn1-c1ncc(C(F)(F)F)cc1Cl)c1ccc(Cl)cc1,18µM*,-15%,-13%[46.1 µM],?,-11%,-8%
O=C(NCc1n[nH]c(=S)n1-c1cccc(Cl)c1)c1ccc(S(=O)(=O)N2CCCC2)cc1,-1%,0%,-9%[46.1 µM],-4%,-23%,4.5µM*
Cn1c(=O)c2c(ncn2CC(=O)N/N=C/C=C/c2ccco2)n(C)c1=O,?,-15%,36%,-13%,nt,nt
CCc1ccc(-c2[nH]c3c(c2-c2sc(C)c(C(=O)OC)c2O)c(=O)[nH]c(=O)n3C)cc1,-16%,?,nt,10%,nt,nt
COc1ccccc1-n1nnnc1SCc1cc2c(cc1Br)OCO2,1%,-28%,?,-13%,?,4.5µM*
O=C(O)C1C2CCC(O2)C1C(=O)Nc1cccc(F)c1 (stereo not drawn),4%,0%,3%[46.1 µM],-8%,-7%,0%
CCOC(=O)c1c(C)[nH]c(C=Nc2ccc(OC)cc2)c1O,?,-25%,?,8%,-20%,-9%
Cc1cn(S(=O)(=O)c2ccc(Br)c3ccccc23)cn1,-11%,-1%,1µM*,4%,3%,1%
CCC(=O)NC1CCN(C(=S)NC)CC1,-12%,-10%,-4%,-6%,nt,16%
CCOCCOC(=O)c1ccc(NC(=O)/C=C/c2ccc(OC)c(OC)c2)cc1,13%,-22%,nt,?,nt,nt
CC1(C)CC(=O)C(C(=O)c2ccccc2)C(=O)C1,-2%,-2%,1%,-1%,nt,6%
Cc1cc(NC(=O)CCOc2ccc(F)cc2)no1,-14%,-8%,-1%,-2%,nt,0.71µM*
CN(C)C(=O)c1ccc(-c2cncnc2N2CCNCC2)cc1,nt,nt,nt,nt,nt,11%
Cc1cc(F)ccc1OC1C=CC(c2ccc3c(c2)OCO3)OC1CO (stereo not drawn),-15%[11.5 µM],-8%[11.6 µM],nt,-3%[11.6 µM],nt,0%[13.5 µM]
CCC(=O)N1CCc2cc(CNC(=O)c3ccccc3C)ccc21,-7%,-11%,nt,-4%,nt,nt
Cc1ccc(NC(=O)COC(=O)Cc2ccsc2)c(C)c1,-8%,-1%,22%,0%,nt,-2%
COc1cccc(C2CC(=O)N3CN(c4cccc(Cl)c4C)CSC3=C2C#N)c1OC (stereo not drawn),28µM*,?,-22%[46.1 µM],32µM*,7.9µM*,3.2µM*
COC(=O)c1sc(NC(=O)CSc2nncs2)c(C(=O)OC)c1C,-15%,-17%,-22%[46.1 µM],6%,2.8µM*,?
SMILES,Tau ThT inhib,Tau fluor cs,NPSR antagonist,Tau FP inhib,HPGD inh,ALDH1A1 block
CCc1nnc(NC(=O)CSc2nnnn2-c2cccc(C(=O)OC)c2)s1,-3%,-7%,-8%[46.1 µM],0%,14µM*,?
C/C(=N/Nc1ccc(C(=O)O)cc1)c1ccc(O)c(O)c1O,11µM*,-22%,19%,?,25µM*,?
COc1ccc(NC2=C(Cl)C(=O)N(CCc3ccccc3)C2=O)cc1,?,-19%,-13%,9%,-15%,-10%
CCCNC(=O)Cn1sc2nc(C)cc(C)c2c1=O,nt,-23%,-11%,16µM*,nt,nt
CCN(CC)c1ccc(NC(=O)CN2CCN(CC(=O)Nc3ccc(F)cc3)CC2)cc1,-6%,-17%,-12%[46.1 µM],17%,1%,-6%
CCN1C(=O)c2cccc3c(NC(=O)c4ccccc4)ccc1c23,?,-5%,?,12%,-10%,?
COc1ccc(-c2[nH]c(-c3ccc(SC)cc3)nc2SCC(=O)Nc2nccs2)cc1,?,7.1µM*[quencher],-11%,8%,?,?
CCOc1ccc(C(=O)NC(=S)Nc2ccccc2N2CCCCC2)cc1[N+](=O)[O-],-10%,?,-26%,1%,-19%,?
COC(=O)NC(=S)Nc1ccc(Oc2ccc(Cl)cc2Cl)c(Cl)c1,?,?,-40%,?,-30%,?
CC(C)=CCC[C@](C)(O)C1CC=C(C)CC1 (stereo partly drawn),0%,-4%,nt,-2%,-8%,-13%
CC(C)=CCN1CCN(Cc2cn[nH]c2C2CCCCC2)CC1CCO (stereo not drawn),-5%,1%,-2%,-2%,nt,10%
CCCCNc1nc(C)nc2c1nc(-c1ccccc1)n2CCCN1CCCCC1C (stereo not drawn),1%,2%,nt,4%,?,?
CC1CCN(C(=S)c2ccc(O)cc2)CC1,?,-16%,-6%[46.1 µM],?,32µM*,?
COc1cc(C(=O)NNC2=CC(=O)CC(C)(C)C2)cc(OC)c1OC,4%,4%,-10%[46.1 µM],4%,-1%,1%
CCOc1ccc(CCN2C(=O)C3C4C=CC(C4)C3C2=O)cc1OCC (stereo not drawn),-7%,-6%,-9%[46.1 µM],3%,-12%,3.5µM*
O=C(Nc1cccc(Oc2ccc3c(c2)C(=O)NC3=O)c1)c1ccco1,?,?,-10%[46.1 µM],?,20µM*,5%
O=C(CNCc1ccco1)Nc1ccc(N2CCCCCC2)cc1,?,-19%,-40%,-1%,nt,35µM*
CC1=NN(c2ccccc2)C(=O)/C1=C/c1cc(C)n(C2CC2)c1C,?,-9%,-30%,0%,nt,5%
O=S(=O)(Nc1ccc2c(c1)OCCO2)c1cccs1,0%,-4%,20%[46.1 µM],-14%,14µM*,-4%
Cc1ccc(C(C)C)c(OCCCn2c(=O)oc3ccccc32)c1,-9%,-9%,nt,-11%,nt,nt
CC(=O)Nc1sc(N/N=C\c2ccccc2)nc1-c1cccs1,10µM*,?,2%,-6%,-29%,?
CCOC(=O)C1(CCCc2ccccc2)CCN(C(=O)CCC2=NNC(=O)CC2)CC1,-4%,-5%,-9%,0%,nt,2µM*
CCOC(=O)C1=C(C)C(c2ccc(OC)cc2)NC(=S)N1 (stereo not drawn),-9%,-4%,-10%[46.1 µM],1%,-9%,2.2µM*
COc1ccccc1-c1nnc2sc(C3CCCCC3)nn12,-17%,-6%,-6%[7.67 µM],-6%,28µM*,-11%

# Source: PubChem BioAssay
